TMEM16A act: TMEM16A chloride channel activators or potentiators, primary screen, cell-based, HTS | AID 623877, 2012 | Anoctamin-1 (Mus musculus), Q8BHY3 | HEK293 TMEM16A/YFP-H148Q/I152L, iodide quench fluorescence; hits give low values | 340,000 compounds, 0.3% hits | B-score at 10 µM;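 active means fluorescence-ratio B-score plate-corrected deviation score at least 3 library SD below zero, with starting fluorescence score within 5 deviations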;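 further: channel opened by trigger with iodide after compound preincubation; score built on the fluorescence ratio of max minus min over baseline; more negative score means more quench and so TMEM16A activation or potentiation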
Target sequence (Q8BHY3 whole entry, looked up): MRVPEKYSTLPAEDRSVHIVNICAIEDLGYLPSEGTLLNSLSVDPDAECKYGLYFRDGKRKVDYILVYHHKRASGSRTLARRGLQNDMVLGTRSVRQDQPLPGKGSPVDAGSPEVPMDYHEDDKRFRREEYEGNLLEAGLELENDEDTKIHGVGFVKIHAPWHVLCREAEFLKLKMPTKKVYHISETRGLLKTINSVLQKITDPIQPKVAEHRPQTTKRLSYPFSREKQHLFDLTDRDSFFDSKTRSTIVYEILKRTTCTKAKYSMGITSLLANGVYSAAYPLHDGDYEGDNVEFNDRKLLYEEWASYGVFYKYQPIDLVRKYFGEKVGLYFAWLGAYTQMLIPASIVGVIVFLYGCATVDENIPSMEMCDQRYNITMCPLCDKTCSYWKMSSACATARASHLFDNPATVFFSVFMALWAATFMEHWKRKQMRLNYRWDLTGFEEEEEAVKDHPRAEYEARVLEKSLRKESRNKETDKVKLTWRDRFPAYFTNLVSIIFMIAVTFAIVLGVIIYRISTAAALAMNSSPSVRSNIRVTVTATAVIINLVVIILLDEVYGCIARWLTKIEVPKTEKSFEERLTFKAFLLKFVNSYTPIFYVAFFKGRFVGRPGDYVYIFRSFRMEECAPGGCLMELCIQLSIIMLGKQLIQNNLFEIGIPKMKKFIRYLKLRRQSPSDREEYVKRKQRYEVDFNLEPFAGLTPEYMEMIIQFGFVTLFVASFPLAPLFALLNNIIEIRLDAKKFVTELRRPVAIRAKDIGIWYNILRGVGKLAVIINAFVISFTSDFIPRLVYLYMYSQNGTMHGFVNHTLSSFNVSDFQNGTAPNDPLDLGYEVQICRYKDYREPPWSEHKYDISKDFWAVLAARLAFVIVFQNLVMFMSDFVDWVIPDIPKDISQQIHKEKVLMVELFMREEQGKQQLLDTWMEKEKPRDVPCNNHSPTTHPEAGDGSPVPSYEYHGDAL
CHT block: inhibitors of human choline transporter CHT | High affinity choline transporter 1 (Homo sapiens), Q9GZV3 | CHT-expressing cells, membrane potential dye, choline response; hits give low values | B-score at 10 µM | 310,000 compounds, 0.86% hits | AID 488975, 2010;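 active means B-score over 3 SD under the library average, and starting fluorescence ratio not unusually high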;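 further: choline stimulus applied at its EC90 after an EC20 pre-addition; B-score computed on integrated fluorescence ratio after choline addition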
ANO1 block: TMEM16A chloride channel inhibitors, primary screen, cell-based, HTS; Anoctamin-1 (Mus musculus), Q8BHY3; HEK293 TMEM16A/YFP iodide influx fluorescence, ionomycin; normalized B-score (activity score, 25-100; higher = stronger inhibition) at 10 µM; 310,000 compounds, 1.2% hits;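 active means ratio plate-corrected score three or more library SD toward inhibition, starting fluorescence score within five deviations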;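 further: score derived from kinetic fluorescence span divided by baseline fluorescence per well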
CHT allo act: CHT positive allosteric modulators, primary screen, cell-based, membrane potential dye, choline EC20 | B-score at 10 µM | High affinity choline transporter 1 (Homo sapiens), Q9GZV3 | CHT-expressing cells; hits give high values; LV-AA mutant CHT in HEK293 cells | 310,000 compounds, 0.49% hits;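 active means initial fluorescence not abnormally high and integrated response B-score, plate-corrected, over 3 SD above library mean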
TMEM16A reconf: TMEM16A chloride channel inhibitors, confirmation, cell-based, re-confirmation; shares compounds with ANO1 block; HEK293 TMEM16A/YFP-H148Q, iodide quench fluorescence; ionomycin added to raise cell calcium; inhibition, % at 10 µM; 2,300 compounds, 39% hits;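 active means mean duplicate percent inhibition, scaled so buffer wells are 0 and the reference blocker 100, over three buffer SD above buffer mean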
HEK293 Ca mobil: calcium mobilization in TMEM16A/YFP HEK293 cells, confirmation, counter-screen for TMEM16A inhibitor project. 2,300 compounds, 2% hits. shares compounds with ANO1 block. calcium response (% of ionomycin), % at 10 µM. Fluo4 calcium mobilization;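 active means duplicate-averaged calcium signal over 20% of the ionomycin maximum, relative to buffer baseline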;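 further: each well's signal is peak minus trough fluorescence divided by its pre-addition baseline; 0% = buffer wells and 100% = ionomycin wells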
Parental YFP cnt: iodide YFP quench changes in parental YFP-HEK293, counter-screen for TMEM16A inhibitor project, cell-based; shares compounds with ANO1 block; ionomycin; YFP ratio F(max-min)/F0 at 10 µM; 2,300 tested, under 10 active; AID 652233, 2013;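 active means yellow fluorescent protein signal ratio exceeding the buffer control mean by over 5 SD of those controls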;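 further: ratio is mean of duplicate wells from kinetic YFP trace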
ClC-1 rat inh: ClC-1 chloride channel inhibition, selectivity assay for TMEM16A inhibitor project, cell-based, voltage-dependent ClC-1 | 2,300 tested, under 10 active | shares compounds with ANO1 block | ratio percent, % at 10 µM | CHO ClC-1-YFP, iodide influx fluorescence quench; iodide control reads 0, buffer control 100;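 active means duplicate-mean ratio percent above the mean of iodide-only control wells, which defines zero, plus 5 of their SD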;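 further: higher percent means stronger block of ClC-1 iodide influx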
The depositor's hits bear a star; i = inactive; nt = no result given. In the library only some 2.4% were active in any assay of this set; here they are far more common.

SMILES	TMEM16A act	CHT block	ANO1 block	CHT allo act	TMEM16A reconf	HEK293 Ca mobil	Parental YFP cnt	ClC-1 rat inh
O=C(CCc1ccc(S(=O)(=O)N2CCOCC2)cc1)N/N=C/c1ccc(F)cc1F	i	i	i	i	nt	nt	nt	nt
O=C(c1cc(-c2ccco2)nc2ccccc12)N1CCCC(C(F)(F)F)C1 (stereo unspecified)	i	nt	nt	nt	nt	nt	nt	nt
CCOC(=O)c1[nH]c(C)c(C(=O)Nc2ccc3c(c2)OCCO3)c1C	i	i	25*	i	i	i	-0.98	-2
COc1ccc(Cl)cc1NC(=O)C(C)Sc1nnc(C2CC2)n1C1CC1 (stereo unspecified)	i	nt	nt	nt	nt	nt	nt	nt
CCCCc1cc(=O)oc2cc(C)cc(O)c12	i	i	i	i	nt	nt	nt	nt
Cc1cccc(NC(=S)NCCSc2ccc(Cl)cc2)c1	i	i	100*	i	72%*	i	-1	-32
O=C(Nc1ccccc1)N1CCN(Cc2ccc3c(c2)OCO3)CC1	i	i	100*	i	i	i	-1.2	2
Cc1cccc(S(=O)(=O)C(C#N)c2nc3ccccc3nc2N2CC(C)OC(C)C2)c1 (stereo unspecified)	i	i	25*	i	18%*	i	-0.87	-17
Fc1cccc(Cl)c1CSc1nnnn1-c1ccc2c(c1)OCO2	i	i	25*	i	i	i	-0.94	-7
COc1cccc(Oc2cn[nH]c2-c2ccc(OC)cc2O)c1	i	i	25*	i	20%*	i	-1.3	-13
CC(CN1CCCC1)OC(=O)c1ccccc1Cl (stereo unspecified)	i	i	i	i	nt	nt	nt	nt
CCn1c(CSc2nc3ccccc3s2)nc2ccccc21	i	i	100*	i	43%*	i	-0.86	-8
CCOC(=O)c1ccc(S(=O)(=O)N2CCN(CC(O)COc3cccc(C(C)=O)c3)CC2)cc1 (stereo unspecified)	nt	i	i	i	nt	nt	nt	nt
CC(NC(=O)C1CCC1)c1ccc2c(c1)OCO2 (stereo unspecified)	i	i	25*	i	i	i	-0.89	-5
CCN(CC)S(=O)(=O)c1cccc(-c2nnc(SCc3nc4ccccc4s3)o2)c1	i	i	100*	i	18%*	i	-0.91	0
Cc1ccc(C(C)C)c(OCCCCN2CCNCC2)c1	i	i	i	i	nt	nt	nt	nt
CCN1C(=O)C(CC(=O)Nc2ccc(F)cc2)N(CCc2ccc(OC)cc2)C1=S (stereo unspecified)	i	i	25*	i	i	i	-0.96	-1
COc1cccc(N2CCN(c3ncnc4c3cnn4-c3ccc(C)cc3C)CC2)c1	i	i	100*	i	32%*	i	-1.1	-6
Cc1nc(N2CCN(S(=O)(=O)c3ccc(F)cc3)CC2)c2c(-c3cccs3)csc2n1	i	i	i	i	nt	nt	nt	nt
CC1CCN(C(=O)c2cc(-c3ccc4c(c3)OCO4)on2)CC1	i	i	i	i	i	i	-0.94	2
O=C(NCC1(N2CCOCC2)CCCCC1)c1ccc(Cl)c(S(=O)(=O)NCc2ccco2)c1	i	i	100*	i	i	i	-1	-7
O=c1c(-c2ccnn2-c2cccc(Cl)c2)cnc2n1CCS2	i	i	i	i	nt	nt	nt	nt
O=C(CSc1nnc(Nc2ccccc2F)s1)NC1CC1	i	nt	nt	nt	nt	nt	nt	nt
CCOc1ccc(-c2[nH]ncc2Oc2cccc(OC)c2)c(O)c1	i	i	100*	i	i	i	-1	-10
Oc1c(Br)cc(Cl)cc1C=Nc1ccc(N2CCOCC2)cc1	i	i	i	i	nt	nt	nt	nt
SMILES	TMEM16A act	CHT block	ANO1 block	CHT allo act	TMEM16A reconf	HEK293 Ca mobil	Parental YFP cnt	ClC-1 rat inh
C=CCSc1nc(C)c2cc(C)cc(C)c2n1	i	i	i	i	nt	nt	nt	nt
CC(=O)c1sc(NC(=O)C2(F)C(F)(F)C(F)(F)C(F)(F)C(F)(F)C2(F)F)nc1C	i	i	100*	i	43%*	i	-0.82	-16
CC#CC(=O)N1CCCC(C(=O)c2ccc(SC)cc2)C1 (stereo unspecified)	i	i	i	i	nt	nt	nt	nt
Cc1cccc(N2CCN(C(=O)CCC(=O)N3CC(C)Oc4ccccc43)CC2)c1C (stereo unspecified)	i	i	25*	i	i	i	-0.95	0
COc1cccc(CNS(=O)(=O)c2c(C)[nH]c(C)c2C(=O)N2CCCC2)c1	i	i	i	i	nt	nt	nt	nt
OCC1(Cc2ccccc2)CCN(Cc2cnc(-c3ccc(Cl)cc3)nc2)CC1	i	i	i	i	i	i	-1.1	-4
CCOC(=O)C1=C(COC(=O)CCOc2ccccc2)NC(=O)NC1C (stereo unspecified)	i	nt	nt	nt	nt	nt	nt	nt
CC1CCCC(NC(=S)NC(=O)c2ccccc2Br)C1C (stereo unspecified)	i	i	i	i	nt	nt	nt	nt
O=C(COc1ccc(Br)cc1)NNC(=O)c1ccc(-n2cncn2)c([N+](=O)[O-])c1	i	nt	nt	nt	nt	nt	nt	nt
O=C(Nc1cccc(C(F)(F)F)c1)c1ccc(Cn2cc(Br)cn2)o1	i	i	100*	i	49%*	i	-1.1	-12
COc1ccc(-c2csc(=Nc3ccccc3)n2CCO)cc1	i	i	100*	i	44%*	i	-1.2	0
CCCc1cc(C(=O)Cc2ccc(C(=O)OCC)o2)c(O)cc1O	i	i	100*	i	66%*	i	-0.84	-1
O=C1OC(c2ccccc2)(c2ccc(O)cc2)c2ccccc21 (stereo unspecified)	i	nt	nt	nt	nt	nt	nt	nt
CCOC(=O)C1CCCN(S(=O)(=O)c2ccc(S(=O)(=O)N(CC)CC)cc2)C1 (stereo unspecified)	i	i	25*	i	i	i	-0.97	-20

Source: PubChem
